This is part of a sample that, as a whole, favours compounds with a hit. Of some 83,000 tested, about 20% had one in any assay.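 Treatment: one concentration, 48 hours, 96-well format. Scoring: percent growth, with anything below 10 considered active.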 Values without a mark were called inactive. The source made the active and inactive calls.
What follows are molecules tested on MDA-MB-468 breast (assay: NCI-60 one-dose screen, 48 h (100 = growth as untreated, 0 = no growth, -100 = all killed)). Details: 10 µM unless noted.

Compound	growth
O=C1/C(=C/c2ccc(F)cc2)COc2ccc(O)c(O)c21	-2.42% (active)
CCC(=O)Oc1ccc2ccccc2c1	96.8%
Cc1[nH]c(=S)[nH]c(=O)c1C	112%
CCc1c(Cl)nc(N)nc1Nc1ccc(C)c(C)c1	83.2%
CC(=O)c1nnn(-c2c(C(=O)n3nc(C)cc3C)sc(=S)n2-c2ccccc2)c1C	96.8%
Cn1cc(-c2csc(-c3cn(C)c4ncccc34)n2)c2cc(F)cnc21	-10.1% (active)
CC(CN(C)C)Oc1ccc(OC(C)CN(C)C)c2c1C(=O)c1ccccc1C2=O (stereo not given)	33.2%
COc1cc2c(cc1O)CCc1cc(O)cc(OC)c1-2	98%
CCCCCc1ccc(S(=O)(=O)Nc2cccc(-c3csc(NC(=O)CCCCCN4CCN(CCO)CC4)n3)c2)cc1	85%
Cc1nc(NN)c([N+](=O)[O-])c(NN)n1	122%
Cc1ccccc1NC(=O)NC(CC(N)=O)c1ccc2c(c1)nc(-c1cccc(Oc3ccc(C(C)(C)C)cc3)c1)n2CCCN1CCCCC1C (stereo not given)	-78.8% (active)
COc1ccc(-c2cc(Nc3ccnc(N4CCOCC4)n3)on2)cc1	24.8%
COc1ccc(/C(C)=C(\c2ccc(OCCN3CCCCCC3)cc2)c2ccc(OC(=O)C3CCCCC3)cc2)cc1	-74.5% (active)
C/C(=C\CCc1ccoc1)CC/C=C(\C)CCCN1CCOCC1	5.68% (active)
CCN(CC)Cc1cc(Nc2c3ccccc3nc3cc(Cl)ccc23)ccc1O	-72.4% (active)
